Compound activity (PubChem BioAssay)
The list is not random: actives were taken first. Their share in the collection is about 4.7%.
TRHR ag = qHTS for Small Molecule Agonists and Allosteric Enhancers of Human TRH Receptor: Primary Screen for Agonists; Thyrotropin-releasing hormone receptor (Homo sapiens), P34981; TRHR cells, calcium flux fluo-8, FDSS agonist mode; activation, % at 2 µM; 360,000 compounds, 0.18% hits; AID 493084, 2011; further: 0% is about no effect
Target sequence (P34981 whole entry, looked up): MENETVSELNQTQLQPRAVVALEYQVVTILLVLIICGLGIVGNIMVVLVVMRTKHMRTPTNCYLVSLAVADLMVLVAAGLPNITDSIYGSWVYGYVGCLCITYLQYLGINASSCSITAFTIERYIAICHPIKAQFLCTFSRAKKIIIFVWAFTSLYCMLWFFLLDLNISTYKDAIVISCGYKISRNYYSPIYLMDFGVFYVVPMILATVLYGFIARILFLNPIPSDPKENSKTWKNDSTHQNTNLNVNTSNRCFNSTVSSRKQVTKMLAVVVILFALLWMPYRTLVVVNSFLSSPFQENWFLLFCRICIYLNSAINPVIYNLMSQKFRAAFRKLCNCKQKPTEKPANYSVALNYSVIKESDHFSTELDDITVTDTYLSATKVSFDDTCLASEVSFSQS
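Agonist-mode FDSS calcium read (Ex 480/Em 530, 1 s cycles) in 1536-well TRHR cells with fluo-8 dye, after 10-cycle baseline and 23 nL compound addition; TRH at EC20 (10 nM final) added afterwards for the enhancer phase.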
D1 ag = Allosteric Agonists of the Human D1 Dopamine Receptor: qHTS; D(1A) dopamine receptor (Homo sapiens), P21728; HEK293 T-REx D1 cells, calcium flux, agonist mode; activation, % at 2 µM; 360,000 compounds, 1% hits; further: 0% is about no effect
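Tetracycline-induced HEK293 TREx D1 cells, force-coupled to calcium signalling, were dye-loaded with a no-wash calcium kit. Compound was pin-added after a 10 s baseline. Fluorescence was read kinetically at 1 cycle/s for 180 s, with calcium rises flagged as agonism.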
D1 PAM = Potentiators of Human D1 Dopamine Receptor: qHTS. 360,000 compounds, 0.036% hits. HEK293 TREx D1 cells, calcium flux, dopamine EC20 potentiation. potentiation, % at 10 µM. D(1A) dopamine receptor (Homo sapiens), P21728; in the data active means potentiation above about 30%; further: 0% is about no effect
TRHR PAM = qHTS for Small Molecule Agonists and Allosteric Enhancers of Human TRH Receptor: Primary Screen for Enhancers. enhancement, % at 2 µM. 360,000 compounds, 0.66% hits. Thyrotropin-releasing hormone receptor (Homo sapiens), P34981. TRHR cells, fluo-8 calcium fluorescence, EC20 TRH enhancement; in the data active means enhancement above about 30%; further: 0% is about no effect
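Enhancer read-out: after compound pinning and an initial kinetic agonist-mode read, an EC20 of TRH (10 nM final) was injected and fluo-8 calcium signal (Ex 480/Em 530) followed at 1 s/cycle for 100 cycles in TRHR-expressing cells.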
D1 antagonist = Antagonist of Human D 1 Dopamine Receptor: qHTS. activity change, negative = inhibition, % at 10 µM. 360,000 compounds, 3.2% hits. HEK293 TREx D1 cells, calcium flux, dopamine EC80; active compounds read low. AID 504652, 2011; in the data active means activity change below about -30%; further: on the % scale 0 is the no-effect control and ±100 the full control effect
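Compound effects on dopamine-evoked calcium signalling were measured in tetracycline-induced HEK293 Trex D1 cells. Dopamine at EC80 followed a 180 s compound pre-read, and fluorescence was tracked kinetically for 180 s more.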
Numbers without * were called inactive; nt = no result shown; ! = not active in a repeat. Unless noted, no stated cut-off is given here; in the data, active means activation above about 30%; inactive means the rest.

SMILES	TRHR ag	D1 ag	D1 PAM	TRHR PAM	D1 antagonist
Cc1cc(SCC(=O)Nc2ccc(O)cc2)n2nc(C)c(-c3ccccc3)c2n1	0	3	-4	7	-50*
CCN(CC)c1ccc2cc(-c3nc(-c4ccc(OC)cc4)cs3)c(=O)oc2c1	174*	419*	-1	-24	-58*
OC(CN1CCCCC1)Cn1c2ccccc2c2cc(Br)ccc21 (stereo unspecified)	2	45*	-5	-3	-63*
Cc1cc(O)ccc1C1(c2ccc(O)cc2C)OC(=O)c2ccccc21	0	9	0	6	5
COC(=O)C1=C(C)NC(c2c(O)ccc3ccccc23)C(C(=O)OC)=C1C (stereo unspecified)	1	2	-1	9	4
O=C(O)c1ccc2c3c(cccc13)C(=O)N(c1ccccc1)C2=O	0	7	-1	6	-4
COc1ccccc1C(=O)Nc1cc(Cl)ccc1O	1	1	-3	-10	-22
CCOc1ccc(Cn2nnc(C(=O)NCCc3ccccc3)c2N)cc1	0	6	nt	1	-10
CNc1nc2cc([N+](=O)[O-])c([N+](=O)[O-])cc2nc1NC	-3	39*	-18	-2	-14
COCC(C)n1c(C)cc(C(=O)COC(=O)c2n[nH]c3ccccc23)c1C (stereo unspecified)	1	4	-5	1	-48*
CN(c1ccccc1)S(=O)(=O)c1nnc(NC(=O)C2CCCCC2)s1	0	7	-5	-1	-37*!
COc1cc2[nH]c(=O)n(CCC(=O)NCCCN3CCN(c4ccccc4F)CC3)c(=O)c2cc1OC	0	2	-9	-3	-42*
Cc1ccc(Nc2cc(C)c3ccc(O)cc3n2)cc1C	1	33*	-19	10	3
CCCn1c(NC(=O)c2cccc(C)c2C)nc2ccccc21	0	2	-5	4	-49*
C/C(=N\Nc1nccnc1Cl)c1ccc([N+](=O)[O-])cc1	-1	0	-5	1	-61*
Cc1sc2ncnc(N3CCC(C(=O)NNC(=O)COc4ccccc4F)CC3)c2c1C	-1	5	3	-1	-40*
O=C(CSc1nnc(N2CCCC2)n1-c1ccccc1Cl)N1CCN(c2ccccn2)CC1	-1	-1	-3	4	-52*
COc1cc(Nc2nc3c(S(=O)(=O)c4cccc(Cl)c4)nnn3c3ccsc23)cc(OC)c1	0	0	-2	0	-1
COc1ccc(N2CCN(C3CCCCC3NS(=O)(=O)c3ccc(Cl)cc3)CC2)cc1 (stereo unspecified)	9	2	-4	-3	28
CCC(=O)N1CCc2cc(S(=O)(=O)N(C)c3ccc(Br)cc3)ccc21	-1	5	0	1	6
CCCC1(c2ccccc2)NC(=O)N(CC(=O)Nc2cc(S(=O)(=O)N3CCOCC3)ccc2Cl)C1=O (stereo unspecified)	1	7	-5	-11	-30*
Cc1cc(C(=O)NN)c2cc(Br)ccc2n1	0	1	-8	-11	-35*
COc1cccc(NC(=O)c2ccc(CNS(=O)(=O)c3ccc4c(c3)C(C)(C)C(=O)N4C)cc2)c1	1	4	0	-7	10
CCN(c1ccccc1)S(=O)(=O)c1nnc(NC(=O)c2cccs2)s1	0	23	-3	6	-41*
Cc1ccccc1C(=O)Nc1nc2nc(C)c(C)c(=O)n2[nH]1	-1	2	0	-2	-5
SMILES	TRHR ag	D1 ag	D1 PAM	TRHR PAM	D1 antagonist
CCOC(=O)c1nc2c(ccc3ccccc32)cc1C	-1	1	4	14	13
COC(=O)c1cccc(NC2CC(=O)N(c3ccc(OC)c(OC)c3)C2=O)c1 (stereo unspecified)	0	1	9	3	-33*
Cc1cc(C)n(-c2ccc(C(=O)Nc3cc(S(=O)(=O)N(C)C)ccc3Cl)cc2)n1	-1	4	-6	9	-30*
O=[S+]([O-])(c1ccc2c(c1)OCCO2)N1CCN([S+](=O)([O-])c2ccc(F)cc2Cl)CC1	0	6	4	-1	-19
Cc1ccc(Cl)cc1N1CCN(S(=O)(=O)c2cn(C)c(C)n2)CC1	0	1	1	1	7
N#CC1=C(N)Oc2cc(O)ccc2C1c1cccnc1 (stereo unspecified)	0	2	-7	7	-3
O=C(CNC(=O)c1ccccc1)NC1(C(=O)NC2CCCC2)CCCCC1	0	0	0	-5	2
CCOc1ccc(OCC)c(-n2cnnn2)c1	1	0	5	3	3
CCCCN(C)C(=O)c1cn(CC)c2ccc(S(=O)(=O)N(C)C)cc2c1=O	0	3	nt	0	-31*
COc1ccc(-c2nnc(SCC(=O)Nc3ccc(C)c(C)c3)s2)cc1	1	0	-2	-5	8
Cc1ccccc1-c1nc(CS(=O)(=O)CC(=O)NCC(C)c2ccccc2)c(C)o1 (stereo unspecified)	0	1	0	-2	-15
Cc1ccc(NC(=O)CN2CCSc3ccc(S(=O)(=O)N4CCCC4)cc32)cc1C	0	3	-2	1	-17
Cc1nnc(N2CCC(C(=O)NCCc3ccccc3Cl)CC2)c2nn(-c3ccccc3)c(C)c12	-1	0	-3	7	17
CCc1ccccc1NC(=O)c1nnn(Cc2ccc(Cl)cc2)c1N	8	56*	-1	13	-2
CCOc1nc(C)cc(C)c1S(=O)(=O)c1cccc(Cl)c1	0	30*	-4	22	-49*
COc1ccc(C)cc1NC(=O)COc1cc(=O)n(C)c2ccccc12	0	0	-3	3	-5
Cn1nnnc1SCC(=O)Nc1cccc([N+](=O)[O-])c1	0	0	-2	-2	8
Cc1cc2cc(CNC(=O)c3cccc([N+](=O)[O-])c3)ccc2n1C	0	-1	-3	0	-29
Cn1nnnc1SCCNCc1ccccc1OCc1ccc(Cl)cc1	0	20	-11	-6	19
COc1cc(SC)ccc1C(=O)OCC(=O)NCC(C)C	0	-4	0	7	0
CSc1ccc(CN2CCN(Cc3ccc([N+](=O)[O-])cc3)CC2)cc1	0	8	-12	-2	-37*
O=C(O)CCN(CCC(=O)O)S(=O)(=O)c1ccccc1	0	2	-2	1	-2
CCc1ccc(-c2cn3c(n2)sc2cc(C(=O)NC4CCCCCC4)ccc23)cc1	-1	-2	3	-3	-6
CC(C)N(Cc1ccccc1)C(=S)NC1CCCCC1	0	5	-15	0	-31*
